# In PubChem BioAssay (Tox21):
# Records with an inconclusive call do not appear. Entries that show only a call come without a potency. A number with no mark means an inactive call. Activity calls are given as the source filed them. Unless noted, calls follow the shape of the dose curve; as a rule, active = well fitted curve in the direction sought with a large enough effect in the repeat runs; inconclusive = weak or mixed curves; inactive = no such curve, though single readings can be large; an effect the other way counts as inactive or inconclusive.
# Key:
# [1] = qHTS assay to identify small molecule antagonists of the thyroid receptor (TR) signaling pathway - cell viability counter screen (AID 743064); also: nearly all actives have a fitted effect of over 50% in size
# Summary of the method: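 Counter screen for cytotoxicity: compound plus T3 (1 nM final) on GH3.TRE-Luc cells, 23.5 h at 37 °C, then fluorescence viability readout with CellTiter-Fluor.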
# [2] = qHTS assay to identify small molecule antagonists of the thyroid receptor (TR) signaling pathway (AID 743065); also: series mostly up to about 70 µM; nearly all actives have a fitted effect of over 55% in size
# Summary of the method: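 GH3.TRE-Luc rat pituitary cells (two TREs driving luciferase) were dosed with compound, then stimulated with 1 nM T3 (final) for 23.5 h at 37 C. ONE-Glo luminescence was the read-out, with CellTiter-Fluor fluorescence as the cytotoxicity counter-screen.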
# [3] = test system: thyroid hormone receptor (rat, GH3 cells); assay: qHTS assay to identify small molecule agonists of the thyroid receptor (TR) signaling pathway (AID 743066; calls by dose curve)
# [4] = qHTS assay to identify small molecule antagonists of the estrogen receptor alpha (ER-alpha) signaling pathway - cell viability counter screen (AID 743074; calls by dose curve;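 also: HEK293 cells carrying ER-alpha-UAS-bla reporter stimulated with 17beta-estradiol; nearly all actives have a fitted effect of over 45% in size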)
# [5] = qHTS assay to identify small molecule that activate the aryl hydrocarbon receptor (AhR) signaling pathway - cell viability counter screen (AID 743086);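 also: HepG2 liver cells carrying the AhR DRE luciferase reporter; series mostly up to about 70 µM; nearly all actives have a fitted effect of over 45% in size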
# Summary of the method: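 HepG2-AhR-luc (HG2L7.5c1) cells, 4000/well, treated 24 h at 37 C with compound; viability measured as CellTiter-Fluor fluorescence after 30 min in the same wells as the luciferase read.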
# [6] = qHTS assay for small molecule agonists of the antioxidant response element (ARE) signaling pathway (AID 743202; active = well fitted activation curve with a large enough effect in the signal ratio in the repeat runs, not every such curve was filed as active; the % refers to the signal ratio; also: potency is read from the fitted curve at half-maximal effect)
# Summary of the method: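 ARE-bla HepG2 cells (beta-lactamase reporter under the antioxidant response element), plated 5 hours, then exposed to compounds 16 hours at 37 C. LiveBLAzer B/G FRET substrate added for 2 hours at room temperature; fluorescence intensity read.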
# [7] = qHTS assay for small molecule agonists of the antioxidant response element (ARE) signaling pathway - cell viability counter screen (AID 743203; calls by dose curve; also: nearly all actives have a fitted effect of over 55% in size)
# Summary of the method: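 Compounds in DMSO were pinned onto ARE-bla HepG2 cells plated 5 hrs earlier at 2,000 cells/well. Sixteen hours later at 37C/5% CO2, CellTiter-Glo was added and luminescence measured after 30 min at room temperature.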
# [8] = qHTS assay for small molecule activators of the heat shock response signaling pathway - cell viability counter screen (AID 743209); also: nearly all actives have a fitted effect of over 50% in size
# Summary of the method: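 Counter screen for cytotoxicity in HeLa HSE-bla reporter cells. Treatment was 5 h at 37 C; viability was detected by luminescent ATP assay (CellTiter-Glo) in the same wells as the beta-lactamase read.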
# [9] = target: Estrogen receptor (Homo sapiens) (UniProt P03372); assay: qHTS assay to identify small molecule agonists of the estrogen receptor alpha (ER-alpha) signaling pathway (AID 743075; calls by dose curve)
# [10] = target: Estrogen receptor (Homo sapiens) (UniProt P03372); assay: qHTS assay to identify small molecule agonists of the estrogen receptor alpha (ER-alpha) signaling pathway using the BG1 cell line (AID 743079); also: nearly all actives have a fitted effect of over 20% in size; also: potency is read from the fitted curve at half-maximal effect
# [11] = qHTS assay to identify small molecule antagonists of the estrogen receptor alpha (ER-alpha) signaling pathway using the BG1 cell line (AID 743080; calls by dose curve;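 also: BG1 cells stimulated with 17beta-estradiol alongside compound; series mostly up to about 70 µM; nearly all actives have a fitted effect of over 25% in size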)
# Summary of the method: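 Luminescence from a 4×ERE-luciferase reporter in BG1-Luc-4E2 cells served as read-out. Cells, pre-cultured 5 days in stripped-serum phenol-red-free medium, were exposed to compound with 17beta-estradiol co-stimulation for 21.5 h at 37 C.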
# [12] = qHTS assay to identify small molecule antagonists of the estrogen receptor alpha (ER-alpha) signaling pathway using the BG1 cell line - cell viability counter screen (AID 743081);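 also: compound given together with 17beta-estradiol as the ER stimulus; series mostly up to about 70 µM; nearly all actives have a fitted effect of over 45% in size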
# Aromatase (Homo sapiens) = Aromatase (Homo sapiens) (UniProt P11511); assay: qHTS assay to identify aromatase inhibitors (AID 743083); also: series mostly up to about 70 µM; nearly all actives have a fitted effect of over 55% in size
# [13] = qHTS assay to identify aromatase inhibitors - cell viability counter screen (AID 743084);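 also: cells stimulated with testosterone during compound exposure; nearly all actives have a fitted effect of over 55% in size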
# [14] = target: Peroxisome proliferator-activated receptor gamma (Homo sapiens) (UniProt P37231); assay: qHTS assay to identify small molecule agonists of the peroxisome proliferator-activated receptor gamma (PPARg) signaling pathway (AID 743094; active = well fitted activation curve with a large enough effect in the signal ratio in the repeat runs, not every such curve was filed as active; the % refers to the signal ratio)
# Summary of the method: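 Following 5 h plating at 37C, PPARg-bla HEK293H cells receive compound or DMSO for 17 h; fluorescence intensity is recorded after LiveBLAzer B/G loading for 1 h at room temperature.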
# [15] = target: Peroxisome proliferator-activated receptor gamma (Homo sapiens) (UniProt P37231); assay: qHTS assay to identify small molecule antagonists of the peroxisome proliferator-activated receptor gamma (PPARg) signaling pathway (AID 743191; calls by dose curve; also: series mostly up to about 63 µM; nearly all actives have a fitted effect of over 30% in size)
# Summary of the method: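 GeneBLAzer PPARg UAS-bla HEK293H cells, 5 h post-plating, exposed to compounds 17 h at 37C. LiveBLAzer B/G FRET substrate added for 1 h at room temperature; beta-lactamase reporter read by fluorescence intensity.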
# [16] = qHTS assay to identify small molecule antagonists of the peroxisome proliferator-activated receptor gamma (PPARg) signaling pathway - cell viability counter screen (AID 743194); also: nearly all actives have a fitted effect of over 55% in size
# Summary of the method: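 Cytotoxicity counter screen in PPARg-bla HEK293H cells, same wells as reporter assay. Compounds plus 50 nM rosiglitazone (final) for 17 h at 37 C, then viability read by CellTiter-Glo luminescence.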
# [17] = qHTS assay for small molecule activators of the heat shock response signaling pathway (AID 743210; active = well fitted activation curve with a large enough effect in the signal ratio in the repeat runs, with a control signal flat, not every such curve was filed as active; the % refers to the signal ratio; also: series mostly up to about 63 µM)
# Summary of the method: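 HSE-bla HeLa cells (beta-lactamase reporter under heat shock response elements), plated overnight, then exposed to compounds 5 h at 37 C; LiveBLAzer B/G FRET substrate added, 2.5 h at room temperature, fluorescence intensity read.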
# [18] = target: Estrogen receptor (Homo sapiens) (UniProt P03372); assay: qHTS assay to identify small molecule antagonists of the estrogen receptor alpha (ER-alpha) signaling pathway (AID 743069; active = well fitted curve in the direction sought with a large enough effect in the signal ratio in the repeat runs, not every such curve was filed as active; the % refers to the signal ratio)
# Summary of the method: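 HEK293 ER-alpha-UAS-bla GripTite cells, held overnight in 2% charcoal-stripped FBS, 5,000 cells/well, preincubated 4 h, then compound plus 17beta-estradiol for 18 h at 37C. Beta-lactamase read by LiveBLAzer B/G FRET substrate, 2 h at room temperature.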
# [19] = target: Aryl hydrocarbon receptor (Homo sapiens) (UniProt P35869); assay: qHTS assay to identify small molecule that activate the aryl hydrocarbon receptor (AhR) signaling pathway (AID 743085); also: nearly all actives have a fitted effect of over 15% in size; also: potency is read from the fitted curve at half-maximal effect;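 as to activation: HG2L7.5c1 human HepG2 liver cells with stably integrated DRE-driven firefly reporter; series mostly up to about 70 µM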
# Summary of the method: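 Measured in HG2L7.5c1 cells: CellTiter-Fluor signal (30 min incubation, 37C) for viability, then luciferase luminescence (30 min, room temperature). Compound contact time was 24 h at 37C, following a 5 h pre-incubation.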
# Aryl hydrocarbon receptor (Homo sapiens), sequence (P35869 whole entry, looked up): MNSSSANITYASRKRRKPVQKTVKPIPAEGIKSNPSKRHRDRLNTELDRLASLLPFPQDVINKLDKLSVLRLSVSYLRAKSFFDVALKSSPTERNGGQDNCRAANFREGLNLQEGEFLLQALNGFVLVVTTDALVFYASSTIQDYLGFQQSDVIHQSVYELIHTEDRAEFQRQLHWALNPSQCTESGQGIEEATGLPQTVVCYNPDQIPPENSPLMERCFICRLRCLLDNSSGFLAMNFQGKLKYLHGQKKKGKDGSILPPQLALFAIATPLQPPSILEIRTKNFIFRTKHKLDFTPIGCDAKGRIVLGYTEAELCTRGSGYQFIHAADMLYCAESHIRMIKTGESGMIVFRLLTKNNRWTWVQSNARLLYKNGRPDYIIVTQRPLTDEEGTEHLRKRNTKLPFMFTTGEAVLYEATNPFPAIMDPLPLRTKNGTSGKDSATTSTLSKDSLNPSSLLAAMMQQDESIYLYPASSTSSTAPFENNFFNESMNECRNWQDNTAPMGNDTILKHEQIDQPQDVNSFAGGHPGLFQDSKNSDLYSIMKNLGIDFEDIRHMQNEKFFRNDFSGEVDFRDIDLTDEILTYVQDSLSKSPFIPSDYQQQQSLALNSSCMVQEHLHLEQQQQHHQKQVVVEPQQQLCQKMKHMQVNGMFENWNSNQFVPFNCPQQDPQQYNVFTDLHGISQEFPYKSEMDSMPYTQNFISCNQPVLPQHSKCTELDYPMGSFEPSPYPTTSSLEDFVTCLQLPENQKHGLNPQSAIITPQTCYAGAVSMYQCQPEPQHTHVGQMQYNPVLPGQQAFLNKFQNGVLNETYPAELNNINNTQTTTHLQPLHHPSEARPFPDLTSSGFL
# Estrogen receptor (Homo sapiens), sequence (P03372 whole entry, looked up): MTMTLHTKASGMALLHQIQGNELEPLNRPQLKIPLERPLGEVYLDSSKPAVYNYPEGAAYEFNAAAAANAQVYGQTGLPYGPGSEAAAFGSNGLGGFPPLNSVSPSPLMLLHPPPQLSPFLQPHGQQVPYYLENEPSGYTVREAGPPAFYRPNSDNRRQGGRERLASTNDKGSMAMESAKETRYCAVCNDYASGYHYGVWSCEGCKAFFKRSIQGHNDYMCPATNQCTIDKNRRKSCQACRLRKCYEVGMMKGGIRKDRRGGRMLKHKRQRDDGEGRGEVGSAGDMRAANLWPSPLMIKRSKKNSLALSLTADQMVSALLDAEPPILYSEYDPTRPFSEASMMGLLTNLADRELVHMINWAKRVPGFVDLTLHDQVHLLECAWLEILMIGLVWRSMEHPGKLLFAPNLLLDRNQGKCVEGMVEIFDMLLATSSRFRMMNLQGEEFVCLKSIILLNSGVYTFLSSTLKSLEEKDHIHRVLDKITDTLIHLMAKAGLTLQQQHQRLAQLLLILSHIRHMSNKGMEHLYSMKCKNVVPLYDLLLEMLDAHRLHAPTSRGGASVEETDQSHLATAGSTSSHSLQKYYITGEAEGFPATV
# Aromatase (Homo sapiens), sequence (P11511 whole entry, looked up): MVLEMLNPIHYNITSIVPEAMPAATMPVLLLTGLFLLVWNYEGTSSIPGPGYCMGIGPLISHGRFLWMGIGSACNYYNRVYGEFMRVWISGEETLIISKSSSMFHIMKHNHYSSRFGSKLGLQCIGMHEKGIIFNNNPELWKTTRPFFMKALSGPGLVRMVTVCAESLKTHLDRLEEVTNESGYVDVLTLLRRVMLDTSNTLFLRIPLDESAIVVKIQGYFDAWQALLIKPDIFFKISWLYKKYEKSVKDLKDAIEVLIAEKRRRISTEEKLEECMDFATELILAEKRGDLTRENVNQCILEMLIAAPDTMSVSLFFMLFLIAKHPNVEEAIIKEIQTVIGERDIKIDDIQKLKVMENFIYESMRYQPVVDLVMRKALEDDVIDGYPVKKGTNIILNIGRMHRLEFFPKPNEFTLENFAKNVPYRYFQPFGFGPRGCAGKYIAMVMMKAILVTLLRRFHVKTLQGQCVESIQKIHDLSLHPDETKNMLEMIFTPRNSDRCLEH
# Peroxisome proliferator-activated receptor gamma (Homo sapiens), sequence (P37231 whole entry, looked up): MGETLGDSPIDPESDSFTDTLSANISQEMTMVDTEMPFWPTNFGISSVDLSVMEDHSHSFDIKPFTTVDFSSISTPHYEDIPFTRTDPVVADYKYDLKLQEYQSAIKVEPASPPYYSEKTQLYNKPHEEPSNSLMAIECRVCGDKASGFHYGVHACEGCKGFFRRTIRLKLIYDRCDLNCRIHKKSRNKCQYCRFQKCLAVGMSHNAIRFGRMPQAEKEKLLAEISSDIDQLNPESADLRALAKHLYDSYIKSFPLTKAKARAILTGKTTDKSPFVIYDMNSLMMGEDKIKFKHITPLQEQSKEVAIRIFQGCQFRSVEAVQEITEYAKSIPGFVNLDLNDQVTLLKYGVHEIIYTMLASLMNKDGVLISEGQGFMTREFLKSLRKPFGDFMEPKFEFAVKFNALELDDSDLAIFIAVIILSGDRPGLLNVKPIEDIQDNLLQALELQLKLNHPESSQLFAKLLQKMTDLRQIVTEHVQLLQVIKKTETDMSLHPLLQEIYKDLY
Structure (SMILES),Potency [1],Potency [2],outcome [3],outcome [4],Potency [5],Potency [6],outcome [7],outcome [8],outcome [9],Potency [10],Potency [11],outcome [12],Potency (Aromatase (Homo sapiens)),Potency [13],outcome [14],Potency [15],outcome [16],outcome [17],outcome [18],Potency [19]
CC(C)C[C@H](NC(=O)CNC(=O)[C@H](Cc1ccc(O)cc1)NC(=O)[C@H](CO)NC(=O)[C@H](Cc1c[nH]c2ccccc12)NC(=O)[C@H](Cc1cnc[nH]1)NC(=O)[C@@H]1CCC(=O)N1)C(=O)N[C@@H](CCCN=C(N)N)C(=O)N1CCC[C@H]1C(=O)NCC(N)=O (stereo in doubt),inactive,inactive,inactive,inactive,inactive,inactive,inactive,inactive,,,,,,,,,,,,
COCCOC(=O)C1=C(C)NC(C)=C(C(=O)OC(C)C)C1c1cccc([N+](=O)[O-])c1 (centres undefined),inactive,,inactive,inactive,,,inactive,,inactive,inactive,inactive,inactive,inactive,inactive,inactive,inactive,inactive,inactive,,
CC(=O)c1ccc2c(c1)Cc1ccccc1-2,,inactive,inactive,inactive,inactive,7.7 µM (active),inactive,,,24.4 µM (active),,inactive,inactive,inactive,inactive,inactive,inactive,inactive,inactive,54.5 µM (active)
OCCCCC(O)CO (centres undefined),inactive,inactive,,inactive,inactive,inactive,inactive,inactive,,,,inactive,inactive,inactive,inactive,inactive,inactive,,,inactive
C=CCCCCCCCCCCCC,inactive,inactive,inactive,,inactive,,inactive,,,,,inactive,inactive,inactive,inactive,inactive,inactive,inactive,,inactive
O=P(O)(O)OP(=O)(O)O,inactive,,,inactive,,inactive,inactive,inactive,,,,inactive,,,,,inactive,inactive,,
COc1nccnc1NS(=O)(=O)c1ccc(N)cc1,inactive,inactive,inactive,,inactive,inactive,,inactive,,,,inactive,inactive,inactive,inactive,inactive,inactive,,,inactive
CCCCNc1ccc(C(=O)OCCN(C)C)cc1,inactive,,inactive,inactive,inactive,,,,,,,inactive,inactive,inactive,,,inactive,inactive,,inactive
CC(COC(C)(C)C)OCCCO (centres undefined),inactive,inactive,,inactive,inactive,inactive,,inactive,,,,inactive,inactive,inactive,inactive,inactive,inactive,inactive,,inactive
OC[C@H](Cc1cccc(O)c1)[C@H](CO)Cc1cccc(O)c1,inactive,,inactive,inactive,inactive,,inactive,inactive,,,,inactive,inactive,inactive,inactive,inactive,inactive,inactive,,inactive
